Screening results (PubChem)
HTT aggregate – inhibitors of mutant huntingtin aggregate formation in PC12 cells; PC12 HttQ103-GFP aggregates, Acumen cytometry, 40 h; Potency, µM (series often up to 46.1 µM), for inactives: at the top dose activity change, negative = inhibition, usual class: inhibitors; 220,000 tested, 1.1% active; further: on the % scale 0 is the no-effect control and ±100 the full control effect; nearly all actives have a fitted effect of over 60% in size
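Compounds (qHTS titration) were added to PC12 cells expressing an ecdysone-driven HTT exon 1 Q103–GFP fusion after induction with 100 nM tebufenozide. Aggregate formation was measured as GFP objects in cell lysates.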
Tau fluor counter – counter-screen for tau fibril formation inhibitors; tau K18 P301L Alexa594 fluorescence, heparin fibrillization; Potency, µM (top dose mostly 57.7 µM), for the others: at the highest dose activity change, negative = decrease; 280,000 tested, 0.93% active; further: on the % scale 0 is the no-effect control and ±100 the full control effect; nearly all actives have a fitted effect of over 55% in size
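Human tau K18 P301L (15 uM unlabeled, 0.24 uM Alexa 594-labeled) in 100 mM sodium acetate pH 7 with 20 uM heparin, 6 hr at 37 C. ThT 30 uM added, 1 hr ambient; Alexa 594 FP and total fluorescence read at 555/632 nm.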
Tau FP inhib – blocks human tau fibril formation measured by polarization. P10636. K18 P301L tau heparin fibrillization, Alexa594 FP, 6 h. Potency, µM (series often up to 57.7 µM), without a hit: top-dose activity, negative = inhibition, usual class: inhibitors. 280,000 tested, 0.39% active; further: on the % scale 0 is the no-effect control and ±100 the full control effect; nearly all actives have a fitted effect of over 55% in size
Target sequence (P10636 561-689 P618L limits assumed): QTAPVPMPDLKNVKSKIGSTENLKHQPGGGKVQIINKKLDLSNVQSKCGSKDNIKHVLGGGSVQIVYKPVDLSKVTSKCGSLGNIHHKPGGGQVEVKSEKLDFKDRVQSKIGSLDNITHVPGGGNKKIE
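Compound effects on tau fibrillization are measured by Alexa 594 fluorescence polarization (ex 555, em 632 nm). K18 P301L tau is used at 15 uM with 0.24 uM labeled tracer, and 20 uM heparin induces aggregation over 6 hr at 37 C.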
HTT ATP protect – cytoprotection in Huntington HTT-Q103 PC12 cell model. PC12 HTT-Q103 induced, cytoprotection, ATP luminescence, 40 h. AID 1471. 230,000 tested, 0.14% active. Potency, µM (series often up to 56.4 µM), for inactives: cytoprotection (ATP increase), most hits filed as activators; further: % of control where 0% means no effect; nearly all actives have a fitted effect of over 45% in size
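Quantitative HTS on tebufenozide-induced (100 nM) PC12 cells expressing HTTQ103 exon 1–GFP; compounds tested as a concentration series; survival measured via cellular ATP.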
Tau fibril ThT – inhibitors of human tau fibril formation, thioflavin T binding. P10636. recombinant tau K18 P301L, heparin-induced fibrillization, ThT fluorescence. Potency, µM (series often up to 57.4 µM), inactives show top-dose activity, negative = inhibition, usual class: inhibitors. 270,000 tested, 2.1% active. AID 1460; further: on the % scale 0 is the no-effect control and ±100 the full control effect; nearly all actives have a fitted effect of over 55% in size
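Fibril formation assay: tau K18 P301L at 15 uM with trace Alexa 594 label, heparin inducer 20 uM, pH 7 sodium acetate buffer, 37 C for 6 hr; endpoint ThT signal.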
* hit, by the source's call; u = inconclusive; x = no result given; ! = a repeat was not active; [ ] = dose if it differs, or a comment. Only some compounds are listed: those with a hit (about 3.7% of all), similar ones and a draw of the others. The call rests on the fitted dose curve; in most records, active means well fitted curve in the direction sought with a large enough effect; inconclusive means small, poorly fitted or top-dose-only effect, or another doubt; inactive means no such curve, though single readings can be large; an effect the other way counts as inactive or inconclusive. Potency means the concentration at half of the fitted maximal effect.

SMILES	HTT aggregate	Tau fluor counter	Tau FP inhib	HTT ATP protect	Tau fibril ThT
FC(F)(F)c1cccc(NC(=S)NCc2ccc(Cl)cc2)c1	u	u	u	-103%	5%
O=c1cc(-c2ccc(O)cc2)oc2c(O)c(O)c(O)c(O)c12	-1%[9.22 µM]	u	u	-6%[10 µM]	14µM*
Cc1ccc(C)c(NC(=O)Cn2cc(C(=O)C3CCCCC3)c3ccccc32)c1	x	-17%	-20%	x	-2%
Nc1c(Cl)cc2c(c1Oc1ccccc1)C(=O)c1ccccc1C2=O	-14%[9.22 µM]	14µM*[quencher]	7%	-1%	u
N#Cc1c(N)sc(=S)c2c1CCCCC2	-21%	u	u	-8%[10 µM]	13µM*
CCOC(=O)C1=C(C)NC(C)=C(C(=O)OC)[C@@H]1c1cccc(Cl)c1Cl	x	x	x	-21%[40.3 µM]	x
Cc1ccc(NC(=S)NNc2ccc([N+](=O)[O-])cc2S(=O)(=O)Nc2ccccc2C(=O)O)cc1C	u	u	u	-32%[10 µM]	7.9µM*
CCCN1C(C(=O)c2ccccc2)=C(OC(=O)COc2ccccc2)c2ccccc2S1(=O)=O	x	-25%	6%	x	u
CN(C)Cc1ccccc1-c1cc(N(C)C)ncn1	x	-11%	-3%	12%	-6%
CCc1ccc(C2C(C#N)=C(N)SC(N)=C2C#N)s1	-31%	u	u	-1%	14µM*
CSc1nc(N(CCO)CCO)c2sc3nc(-c4ccco4)c4c(c3c2n1)CCC4	u	u	u	8%[0.074 µM]	25µM*
CCCn1c(-c2ccc(F)cc2)nc2c(N3CCCN(Cc4ccccc4)CC3)nc(C)nc21	x	-21%	-5%	-32%	u
FC(F)(F)c1ccc(Cl)c(N/N=C/c2ccc(N3CCOCC3)s2)c1	15%	13µM*[quencher]	11%	9%[10 µM]	u
Fc1ccc2nc(Nc3nc4cc5c(cc4s3)OCCO5)sc2c1	9%	14µM*[quencher]	-6%	x	10µM*
Cc1nc(S/C(=C/c2ccc(-c3cccc(Cl)c3)o2)C(=O)O)n[nH]1	-9%	-25%	-4%	-73%	2.8µM*
NC(=O)CSc1ncc(-c2ccc([N+](=O)[O-])cc2)[nH]1	-7%	-16%	-5%	-33%	u
Cc1ccc(S(=O)(=O)Nc2ccc3nc(N)sc3c2)cc1	u	u	1%	0%[10 µM]	u
O=C(N/N=C/c1cn(-c2cccs2)nc1-c1ccccc1)c1ccc(O)cc1	u	10µM*[quencher]	u	40%[10 µM]	5%
Cc1cc(-c2ccccc2)nc2c(Br)c(=O)[nH]n12	9%[9.22 µM]	-17%	u	-16%	10µM*
CCOC(=O)C1CCCN(c2c(C(=O)c3ccc(C)cc3)cnc3ccc(OCC)cc23)C1 (stereo not given)	x	-17%	-12%	x	-17%
N#CC1=C(S)N(c2ccc(F)cc2)C(c2ccco2)NC1=O (stereo not given)	10%[9.22 µM]	-16%	u	29%[10 µM]	40µM*
Clc1ccc(-c2csc(N/N=C\c3cccnc3)n2)cc1	-21%	u	1%	0%[10 µM]	u
CN(C)c1ccc(/C=C/c2ccc3c4ccccc4ccc3[n+]2-c2ccccc2)cc1	4µM*	0.79µM*[fluorescent]	u	-45%[10 µM]	2µM*
COc1ccc(C(=O)n2nc(-c3ccco3)nc2NCc2cccs2)cc1OC	x	u	-17%	x	u
Cn1c(/C=C/c2ccc([N+](=O)[O-])o2)nc2ccccc2c1=O	10µM*	u	-2%	-110%	u
SMILES	HTT aggregate	Tau fluor counter	Tau FP inhib	HTT ATP protect	Tau fibril ThT
Cc1oc2c(c1C(=O)N1CCC(C)CC1)C(=O)c1ccccc1C2=O	7.1µM*	-17%	0%	x	-11%
Cc1c(CN(C)C)c2c(n1C)C(=O)c1ccc(Br)cc1-2	0%	-7%	7%	-8%[10 µM]	u
COc1ccc(-c2nn(C)c3sc(C(=O)NCc4ccco4)cc23)cc1OC	-11%	9%	7%	1%	13%
N#Cc1c(-c2ccccc2)cc(-c2ccccc2)nc1SCC(O)CS(=O)(=O)Cc1ccc(Cl)cc1 (stereo not given)	x	u	14µM*	x	14µM*
COC(=O)CN1C(=O)C2(C(C#N)=C(N)Oc3c2c(C)nn3-c2ccccc2)c2ccccc21 (stereo not given)	10%	-25%	u	11%[10 µM]	28µM*
Brc1ccc(N/N=C(/N=Nc2nn[nH]n2)c2ccccc2)cc1	7.1µM*	8.9µM*[quencher]	u	-131%	4.5µM*
Cc1ccn2c(-c3csc(NCc4ccccc4)n3)c(C)nc2c1	11µM*	u	u	26%[1.9 µM]	u
O=C(N/N=C/c1ccc(F)cc1)c1ccc(Br)cc1	-7%	-6%	1%	12%	-23%
CCOC(=O)c1cc(-c2ccc(OC)cc2)n(CCC(=O)NCc2ccccc2OC)c1C	x	-22%	19%	x	-18%
COc1ccc(OCCSc2ncnc3nc[nH]c23)cc1	-33%	-9%	0%	-31%	-13%
COc1ccc(-c2nc(SCC(=O)NC3CCCC3)c(-c3ccc(C)cc3)[nH]2)cc1OC	x	18µM*[quencher]	u	x	u
COc1ccc(-c2ccc(=O)n(CC(=O)Nc3ccc(N(C)C)cc3)n2)cc1	x	u	2%	x	u
Cc1ccccc1NC(=S)N/N=C/C(C)c1ccccc1 (stereo not given)	-1%	-11%	7%	4.5µM*	u
Cc1cc(C)c2c(=O)c3c(oc2c1)C(=O)N(Cc1ccc(F)cc1)C3c1cccc(O)c1 (stereo not given)	x	-21%	u	x	4%
O=C(O)c1cc([N+](=O)[O-])ccc1NCc1ccccc1	-5%	7%	7%	-26%	u
Cc1ccc2nc(N/N=C/c3ccco3)cc(C)c2c1	8%[9.22 µM]	u	8%	7%[10 µM]	18µM*
CCOC(=O)c1nnc(-c2ccccc2)nc1Sc1c(Cl)cccc1Cl	-10%	u	-6%	-10%	11µM*
CCCCSCCCNC(=O)C1CCN(Cc2nc(-c3ccc(CC)cc3)oc2C)CC1	x	-2%	5%	x	u
COc1ccc(-c2nnc(SCC(=O)N(C)Cc3ccccc3)o2)cc1OC	x	-22%	u	x	10%
O=C(Nc1ccc(Nc2ccccc2)cc1)Nc1ccccc1Cl	-23%[9.22 µM]	4µM*[quencher]	u	-23%[10 µM]	4µM*
